From PubChem
A selection: hits, their analogues and other compounds. The true share with any hit is near 21%.
ClpP mod – qHTS Assay for Activators of ClpP; purified B. subtilis ClpP, FRET peptide cleavage, 20 min; Potency, µM (top dose mostly 57.5 µM), without a hit: at the top dose activity change, negative = active; 1.9% of 340,000 active; AID 651965, 2013; active means well fitted falling curve with a large enough effect; inconclusive means small, poorly fitted or top-dose-only effect; inactive means no such curve, though single readings can be large or run the other way; further: potency means the concentration at half of the fitted maximal effect; the source files actives as falling curves though it sought activators and does not explain the sign; nearly all actives have a fitted effect of over 65% in size
Target sequence (P80244 whole entry, looked up): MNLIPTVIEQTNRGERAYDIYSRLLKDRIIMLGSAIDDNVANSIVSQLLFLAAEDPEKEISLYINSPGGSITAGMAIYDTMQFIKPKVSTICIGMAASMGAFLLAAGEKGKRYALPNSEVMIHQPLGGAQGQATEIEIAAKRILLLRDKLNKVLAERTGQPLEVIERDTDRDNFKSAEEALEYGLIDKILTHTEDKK
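Buffer: 100 mM Tris/HCl pH8, 100 mM KCl, 0.05% low protease BSA, 2.5% glycerol, 0.01% Tween-20. ClpP 10 microg/mL final; 20 min RT; delta FRET normalized to ADEP and DMSO controls.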
DT40 TDP1 CPT – growth inhibition of DT40 Tdp1-/-;hTDP1 cells with camptothecin (screen for TDP1 inhibitors). Potency, µM (top dose mostly 46.2 µM), for inactives: at the highest dose activity change, negative = growth inhibition, most hits filed as inhibitors. AID 686979. chicken DT40 Tdp1-/-;hTDP1 cells + 20 nM CPT, ATP luminescence, 48 h. 12% of 420,000 active; further: potency means the concentration at half of the fitted maximal effect; on the % scale 0 is the no-effect control and ±100 the full control effect; nearly all actives have a fitted effect of over 55% in size
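Cell growth measured by CellTiter-Glo luminescence after a minimum 48 h, 37 C compound exposure with 20 nM CPT in Tdp1-knockout DT40 cells stably expressing hTDP1, seeded 400/well; qHTS titration format.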
TDP1 cell noCPT – qHTS for Inhibitors of human tyrosyl-DNA phosphodiesterase 1 (TDP1): qHTS in cells in absence of CPT; DT40 Tdp1-/- hTDP1 cells, no CPT, ATP luminescence, 48 h; Potency, µM (series often up to 46.2 µM), for inactives: at the highest dose activity change, negative = growth inhibition, most hits filed as inhibitors; 15% of 420,000 active; AID 686978, 2013; further: potency means the concentration at half of the fitted maximal effect; on the % scale 0 is the no-effect control and ±100 the full control effect; nearly all actives have a fitted effect of over 55% in size
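A cellular qHTS used chicken DT40 cells lacking endogenous Tdp1 but carrying stably transfected human TDP1. Compounds were applied without camptothecin, and cell growth kinetics were judged by ATP-dependent luminescence after ≥48 hr.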
DRD3 agonist – D3 dopamine receptor (human) agonism; AID 652048; P35462; D3R DiscoveRx beta-arrestin cells, luminescence, 90 min; max activation, %; 0.58% of 410,000 active; in the data active means max activation above about 30%; further: 0% is about no effect
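Cells at 1500/well, incubated overnight, then treated with pinned compounds (dopamine as control) for 90 min at 37 degrees C. DiscoveRx reagent added for 30 - 60 minutes at room temperature; luminescence read.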
IL-1B inflam inh – inhibitors of inflammasome signaling (IL-1 beta secretion) | THP-1 LPS/ATP IL-1B secretion, AlphaLISA, 16 h; active compounds read low | activity change, % at 57.5 µM | 4.7% of 360,000 active | AID 743279; in the data active means activity change below about -50%; inconclusive means mostly about -30% to -49%; further: on the % scale 0 is the no-effect control and ±100 the full control effect
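THP-1 cells pretreated 1 hr with compounds (up to 57.5 uM final), then stimulated with LPS (250 ng/mL final) plus ATP (1.25 mM final); secreted IL-1B measured by AlphaLISA after 16 hr, decreased signal indicating inhibition.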
DRD3 antagonist – blocks the human D3 dopamine receptor. P35462. D3R cells, DiscoveRx beta-arrestin luminescence, antagonist mode; active compounds read low. max response, negative = inhibition, %. 2.5% of 360,000 active; in the data active means max response below about -50%; inconclusive means no clear call, values can overlap the other calls; further: on the % scale 0 is the no-effect control and ±100 the full control effect
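Cells plated overnight at 1500 cells/well, then exposed to library compounds with dopamine controls for 90 minutes at 37 degrees C. DiscoveRx reagent added for 30–60 minutes at room temperature; luminescence read, quantitative HTS format.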
Active calls of the source: *. Unless noted, the call rests on the fitted dose curve; in most records, active means well fitted inhibition curve with a large enough effect; inconclusive means small, poorly fitted or top-dose-only effect; inactive means flat fitted curve, though single readings scatter.

CC(=O)Nc1cc(-c2cccc(F)c2)cn2c(-c3ccc(F)cc3)cnc12 was read as ClpP mod inconclusive, DT40 TDP1 CPT inconclusive, TDP1 cell noCPT 23µM*, DRD3 agonist -5, IL-1B inflam inh 6 and DRD3 antagonist inconclusive.
`CCOC(=O)CCSc1nc(C)c2cc(C)c(C)cc2n1` gave ClpP mod -1%, DT40 TDP1 CPT inconclusive, TDP1 cell noCPT inconclusive, DRD3 agonist 9, IL-1B inflam inh 24 and DRD3 antagonist 0.
CCc1ccc(CNC(=O)c2ccc3c(c2)nc2n3CCOC2)cc1 was read as ClpP mod -3%, DT40 TDP1 CPT -24%, TDP1 cell noCPT inconclusive and DRD3 agonist 8.
CC1(C)CC(=O)c2cc(C(=O)Nc3ccccc3)c(=O)[nH]c2C1 was read as ClpP mod -23%, DT40 TDP1 CPT -24% and TDP1 cell noCPT inconclusive.
Screening COc1ccc(C(=O)CCc2nc3ccccc3s2)cc1 returned ClpP mod 0%, DT40 TDP1 CPT -9%, TDP1 cell noCPT -2%, DRD3 agonist -1, IL-1B inflam inh 6 and DRD3 antagonist 5.
O=C(Nc1cccc2ccccc12)c1cnn2c1NC(=C1CC1)C=C2C(F)F was read as ClpP mod -1%, DT40 TDP1 CPT inconclusive and TDP1 cell noCPT inconclusive.
For CC(=O)c1c(C)[nH]c(C(=O)OCC(=O)Nc2ccc3c(c2)OCCO3)c1C the results were ClpP mod 1%, DT40 TDP1 CPT inconclusive, TDP1 cell noCPT 21µM*, DRD3 agonist 2, IL-1B inflam inh 26 and DRD3 antagonist 40.
Screening COc1ccc(S(=O)(=O)NCC(c2cccnc2)N2CCN(c3ccc(F)cc3)CC2)cc1C (configuration not stated) returned ClpP mod -2%, DT40 TDP1 CPT 15µM*, TDP1 cell noCPT 16µM*, DRD3 agonist 9, IL-1B inflam inh inconclusive and DRD3 antagonist inconclusive.
For CC(N=C1CC(C)(C)CC(=O)/C1=C(/O)CCCN1C(=O)c2ccccc2C1=O)C(=O)O (configuration not stated) the results were DT40 TDP1 CPT 7%, TDP1 cell noCPT -1%, DRD3 agonist 8, IL-1B inflam inh 28 and DRD3 antagonist 19.
COCCCNC(=O)CCc1c(C)c2cc3c(C)coc3cc2oc1=O was read as DT40 TDP1 CPT inconclusive, TDP1 cell noCPT inconclusive, DRD3 agonist 16, IL-1B inflam inh -4 and DRD3 antagonist 14.
For Cc1ccc(NS(=O)(=O)c2cccc(C(=O)NCCc3c[nH]c4ccccc34)c2)c(C)c1 the results were DT40 TDP1 CPT inconclusive, TDP1 cell noCPT inconclusive, DRD3 agonist -6, IL-1B inflam inh -78* and DRD3 antagonist -1.
COc1ccc2nc(Nc3ccc4c(c3)OCO4)sc2c1 was read as ClpP mod 0%, DT40 TDP1 CPT -15%, TDP1 cell noCPT -16%, DRD3 agonist 2, IL-1B inflam inh inconclusive and DRD3 antagonist 19.
Screening Cc1ccccc1OCc1ccc(-c2nc(C#N)c(NCc3cccnc3)o2)o1 returned ClpP mod 4%, DT40 TDP1 CPT 15µM*, TDP1 cell noCPT 21µM* and DRD3 agonist 8.
S=c1[nH]nc(-c2ccco2)n1/N=C/c1ccc(Cl)cc1Cl was read as ClpP mod -2%, DT40 TDP1 CPT -16%, TDP1 cell noCPT -12%, DRD3 agonist 1, IL-1B inflam inh 0 and DRD3 antagonist -54*.
